# Measurements as given in the supplement of paper PMC3334620.
# In all, about 33,000 sequences were measured (“E-score (-0.5 to 0.5)”: median about -0.04, highest 2% from about 0.36 on). The full list was thinned out, with the highest values kept by preference.
# Target: T1, Hmlalpha2 (UniProt P0CY09)
# T1 sequence: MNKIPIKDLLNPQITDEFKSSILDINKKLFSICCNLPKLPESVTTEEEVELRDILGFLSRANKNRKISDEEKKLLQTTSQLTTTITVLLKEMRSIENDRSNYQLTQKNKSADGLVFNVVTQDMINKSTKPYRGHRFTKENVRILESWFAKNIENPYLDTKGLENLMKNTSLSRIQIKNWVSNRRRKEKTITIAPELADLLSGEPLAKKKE
# Assay: PBM E-score (8-mer binding enrichment) (E-score (-0.5 to 0.5)); higher = stronger / more preferred TF binding
# Conditions: protein concentration: 200 nM; construct: GST-full length
# Procedure: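 Universal 'all 10-mer' protein binding microarrays (Agilent AMADID 015681) probed with GST-tagged S. cerevisiae TFs (full-length or DBD) made by in vitro transcription/translation (PURExpress), about 100-200 nM. Bound TF was detected with fluorescent anti-GST. Each ungapped 8-mer (which stands for itself and its reverse complement) is scored by the PBM enrichment score (E-score), a modified Wilcoxon-Mann-Whitney statistic from -0.5 to +0.5, computed with the Universal PBM Analysis Suite. Scale: above 0.35 generally sequence-specific binding.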
row,Sequence,PBM E-score
1,GTTCAACA,0.367
2,TATCCTCA,-0.113
3,CGGCGGCC,-0.188
4,TAACACCA,0.314
5,TCATACAA,0.0397
6,AGTACATA,0.401
7,CTTGTTAA,0.414
8,CCTTCACA,0.0306
9,CTCGTGTA,0.434
10,CACTAGGA,-0.225
11,CCGTATAC,0.0388
12,ACGTACAT,0.381
13,GACATTTA,0.191
14,GTGTTGTA,0.382
15,CATTACCC,-0.00064
16,GTGCATGA,0.0341
17,CGGACGGA,-0.198
18,ATGTATCC,0.294
19,AGTTAACT,0.129
20,TAGGCGGA,0.0174
21,AAACGGTG,0.0442
22,AGCGCGCA,0.0691
23,GTGTATGA,0.262
24,ACTCTATC,-0.0301
25,ACACGCGG,0.324

row,Sequence,PBM E-score
1,AAGATACC,-0.0459
2,CCTGAATC,-0.0621
3,ATTAGTAA,0.206
4,ACAATACA,0.326
5,CAGCTACC,-0.168
6,GATTTACA,0.429
7,AATCAACG,0.202
8,CTACAACA,0.283
9,CGGAGAAG,-0.358
10,ACATACAG,0.336
11,ATTTACAC,0.479
12,CTACACTA,0.208
13,ACGAAAGA,-0.0344
14,GATTCAAC,0.0589
15,TAGACGCA,0.0971
16,ACATGAGA,0.406
17,ATGGGAAT,0.0681
18,ATAAAAAG,0.19
19,TACACGCA,0.442
20,GACTTACA,0.274
21,ACTCCCAC,-0.352
22,ATTACGCA,0.435
23,AACACGTT,0.403
24,CCGCGATC,-0.238
25,GGTAATAA,0.178

row,Sequence,PBM E-score
1,ACACGTTG,0.35
2,ATAAACAA,0.323
3,ATGTAGTC,0.37
4,GTGAAGAA,0.181
5,GAGACGGA,-0.095
6,CTTATGCA,0.135
7,TCATGTAA,0.482
8,TCTGTAAA,0.278
9,ACTATCTG,-0.156
10,TAAATGTA,0.38
11,AAGTCGCG,0.111
12,ATAGAACA,0.164
13,AACATGCC,0.388
14,AAGTGTAG,0.0742
15,AATTAGGC,-0.0388
16,GCTGAATA,0.0885
17,GACATGCC,0.212
18,GGGTTCGA,-0.248
19,AGGTCGGA,-0.164
20,AGGTAATG,0.226
21,ATGTCATC,0.0953
22,ACATGTAT,0.454
23,ATTACAAC,0.4
24,ATACACAG,0.408
25,CGGTAGAA,-0.175

row,Sequence,PBM E-score
1,AAAACACT,0.148
2,CAGCTGTA,-0.117
3,CCTACTCG,-0.202
4,CAAACATG,0.34
5,GAATGGTA,0.232
6,CCAAGTCC,-0.309
7,GCAAGCGA,0.0703
8,GATTACAC,0.483
9,GACAGGCC,-0.143
10,AGACTCAT,-0.0539
11,ATGTAAAG,0.473
12,GCATACAC,0.256
13,AAGTATCT,0.0958
14,AATAACCT,0.104
15,GTTGGCGA,-0.0755
16,ATGTATTG,0.416
17,CTCGCTAC,-0.181
18,ATGTTTCC,0.0968
19,TGACCAAA,-0.0837
20,GTGTTATA,0.444
21,AGAATCTC,-0.015
22,GCTGCTTA,-0.0322
23,GCGTAAGC,0.183
24,ACACACAA,0.313
25,CTGTAAGC,-0.0257

row,Sequence,PBM E-score
1,GCAAAGAC,-0.121
2,GTTGTATA,0.38
3,TCCCTGAA,-0.0392
4,ATTGCCAA,-0.206
5,GGTACATA,0.141
6,AGATGTTA,0.201
7,AATGTATC,0.284
8,ATGTGTTG,0.39
9,ATAGCAGA,0.00582
10,ATCGGGGC,-0.175
11,AACACACA,0.391
12,ACAACATA,0.382
13,ACGGACAT,-0.0204
14,ACCCCCGA,-0.0909
15,GCGTAGAA,0.313
16,CCAAGCGC,-0.0307
17,AGTGTGTA,0.395
18,ATGTATTC,0.443
19,AATGTAGT,0.249
20,CTGGGATC,-0.141
21,AAGTTCCG,-0.0355
22,CACATACA,0.33
23,CGAAGCGA,-0.131
24,CTCTAGAC,-0.116
25,GCGATGAA,0.0458

row,Sequence,PBM E-score
1,ATACACGC,0.449
2,ACACGTCA,0.317
3,GCATGTAA,0.485
4,AAGCATGC,0.117
5,CATGTATC,0.405
6,ACAAACAT,0.305
7,TTCTGAAA,0.0341
8,TATTGTAA,0.318
9,GTGTAACA,0.411
10,GATCTACA,0.345
11,CGGAGGGC,-0.293
12,ACGTGTTG,0.415
13,TCAGAACA,0.196
14,GTAATAAC,0.392
15,TACACACA,0.43
16,CTTTAAAC,0.153
17,ATGTAAGC,0.374
18,GATGCATC,0.0847
19,TAAGCGAA,0.122
20,GGTATACA,0.254
21,CAATTACC,0.0295
22,ATATCGGA,-0.0245
23,ACAGCAGC,0.0712
24,ACATATTA,0.389
25,ACCAGAAT,0.0511

row,Sequence,PBM E-score
1,AGCACCCA,-0.176
2,AGAATGGG,-0.307
3,CTGTAAAG,0.244
4,ATGTTAAA,0.473
5,ATACACAA,0.42
6,ATGATTAC,0.326
7,CTGTAGTC,-0.0729
8,CGTGTAGC,0.344
9,CGTGTGTC,0.2
10,CTCTGTAA,0.195
11,GTTTAAAC,0.41
12,GAATGTAC,0.16
13,CACCGGGC,-0.256
14,GGTTAAAA,0.28
15,ATACTATG,0.0473
16,ATGAGTCG,-0.0768
17,ACTACCGA,-0.12
18,ATCACACA,0.228
19,CCGCGTAC,0.266
20,ATGTGTTC,0.233
21,ACACGAGT,0.389
22,ACCCTGAT,-0.3
23,GTATACAC,0.416
24,GCGTAAAA,0.4
25,TAACGCCA,0.0809
